From PubChem
In the library only some 21% were active in any assay of this set; here they are far more common.
Sm TGR block = S. mansoni TGR enzyme inhibition; purified TGR, DTNB reduction, TNB absorbance 405 nm; Potency, µM (series often up to 114 µM), for the others: top-dose activity change, negative = inhibition, actives largely listed as inhibitors; 360,000 compounds, 3% hits; AID 485364; also: potency is read from the fitted curve at half-maximal effect; % is scaled to controls: 0 for no effect and ±100 for the full control effect; nearly all actives have a fitted effect of over 60% in size
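TGR 20 nM + NADPH 100 uM (dispensed conc.), cpd preinc 15 min RT; start with NADPH (500 uM addition) then DTNB (15 mM addition). Kinetic TNB absorbance, 405 nm filter. Four-parameter Hill fit across titration.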
CHX counter = counter-screen hit for Shiga toxin inhibitors, cycloheximide | cell reporter, cycloheximide protein synthesis inhibition counterscreen | max response, % | 300,000 compounds, 12% hits; in the data active = max response mostly above about 13%, no sharp cut-off; inactive = mostly below about 14%; also: read at 38.3 µM for the half of the compounds with a filed dose; 0% is about no effect
Pf growth 48h = inhibits P. falciparum growth in the first generation, 48 h; P. falciparum luciferase growth in erythrocytes, 48 h; Potency, µM (top dose mostly 28.7 µM), for inactives: at the highest dose activity change, negative = inhibition, actives largely listed as inhibitors; 310,000 compounds, 5.9% hits; AID 504832; also: potency is read from the fitted curve at half-maximal effect; % is scaled to controls: 0 for no effect and ±100 for the full control effect
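Erythrocytes infected with P. falciparum carrying an integrated firefly luciferase reporter (2% hematocrit, 0.1% parasitemia final) were exposed to compounds in RPMI 1640 with 0.5% Albumax at 37 C, 5% CO2. Growth inhibition was scored as reduced luminescence.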
Shiga inhibitor = inhibitors of Shiga toxin in Vero cells; Vero cells, Shiga toxin protein synthesis inhibition reporter; inhibition, % at 38.7 µM; 290,000 compounds, 9.2% hits; AID 2315; in the data active = inhibition mostly above about 28%, no sharp cut-off; inactive = mostly below about 43%; also: 0% is about no effect
NS1 inh = inhibitors of influenza NS1 protein function. Potency, µM (highest dose often 46.1 µM), without a hit: top-dose activity, positive = more growth. 270,000 compounds, 0.4% hits. AID 2326; calls by dose curve; also: potency is read from the fitted curve at half-maximal effect; actives are rising curves; nearly all actives have a fitted effect of over 50% in size
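Read-out: OD600 growth recovery of NS1-expressing budding yeast. Cells grown overnight at 30C in -URA glucose medium, washed, resuspended and diluted 1:100 in 2% galactose assay medium, pH 6.0. Same strain lacking NS1 served as positive control.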
Pf growth 96h = inhibits malaria parasite growth, 96 h | P. falciparum luciferase reporter growth, 96 h | Potency, µM (doses to about 28.7 µM), inactives show at the highest dose activity change, negative = inhibition, usual class: inhibitors | 320,000 compounds, 6.9% hits; also: potency is read from the fitted curve at half-maximal effect; % is scaled to controls: 0 for no effect and ±100 for the full control effect
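Erythrocytes infected with luciferase-expressing P. falciparum were dispensed at 2% hematocrit and 0.05% parasitemia (final), then incubated with compounds 96 hours at 37 C in 5% CO2. Luminescence after detection reagent addition reported growth.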
Starred values were filed as active, the others as inactive; ? = inconclusive; / = no result given; [ ] = remark or other dose. Unless noted, calls follow the shape of the dose curve; as a rule, active = well fitted curve in the direction sought with a large enough effect; inconclusive = small, poorly fitted or top-dose-only effect, or another doubt; inactive = no such curve, though single readings can be large; an effect the other way counts as inactive or inconclusive.

SMILES	Sm TGR block	CHX counter	Pf growth 48h	Shiga inhibitor	NS1 inh	Pf growth 96h
CC(C)(C)c1cc(NC(=O)c2ccc(OC3CCCC3)cc2)no1	3%	3	12µM*	18	2%	12µM*
O=S1(=O)CCN(Cc2csc(-c3cccs3)n2)CC1	-2%	31*	203%	68*	-5%	141%
COCc1cc(=O)n2[nH]c(SC)nc2n1	-5%	-3	2%	-2	1%	-20%
Cc1ccccc1NC(=O)CSc1ccc(-c2cccnc2)nn1	2%	-2	-29%	-9	7%	10µM*
c1cnc(SCCOc2cccc3ccccc23)nc1	-2%	52*	/	79*	-53%	46%
Cc1ccc(NC(=O)C2CC2C)c(Cl)c1 (configuration not stated)	-1%	30*	30%	62	/	-11%
Cc1cc(=O)[nH]c(SCC(=O)Nc2nc3ccccc3s2)n1	2%	9	79%	22	/	21%
CCOc1ccc(CN(C)C(=O)c2cc(S(=O)(=O)N3CCCC3)ccc2C)cc1	-4%	/	12µM*	/	/	?
COc1cc(/C=C/C(=O)c2ccc3c(c2)OCO3)cc(Cl)c1O	?	8	-23%	25	-48%	?
COc1cc(-c2nnc(CSc3nnc(Nc4ccc(C(C)C)cc4)s3)o2)cc(OC)c1OC	0%	19*	-22%	48	23%	?
COc1ccc(C(=O)N=c2sc3c(C)ccc(OC)c3n2C)cc1OC	-2%	12	-15%	27	-1%	-5%
COc1ccccc1Nc1nnc(SCc2nnc(-c3cc(OC)c(OC)c(OC)c3)o2)s1	0%	-2	?	22	-1%	?
CC(=O)Nc1ccc(NC(=O)C/C(C)=N/NC(=O)c2cccc3ccccc23)cc1	-3%	-3	8%	-2	-14%	-23%
O=S(=O)(Nc1ccc2nc(C(F)(F)F)[nH]c2c1)c1ccccc1	16%	-1	12µM*	-15	5%	18%
CC1(C)CC(N2CCN(CCO)CC2)=CC(=S)N1	40µM*	-5	0%	-2	-4%	-8%
NC(=O)C(Cc1ccccc1)NS(=O)(=O)c1ccc(N2CCCC2=O)cc1 (configuration not stated)	-14%	-4	-4%	-2	-3%	9.3µM*
Fc1cccc(-c2cc3nc4c(c(N5CCC6(CC5)OCCO6)n3n2)CCCC4)c1	9%	28*	9.3µM*	108*	-41%	14%
Cc1ccc(CCNC(=O)c2cc(-c3ccncc3)nc3ccccc23)cc1	8%	-4	?	9	-28%	?
COc1cccc(-c2cccc(NC(=O)C3CCN(Cc4ccc(C)o4)CC3)c2)c1	50µM*	12	-23%	-1	1%	-32%
CCOC(=O)c1[nH]c(COC(=O)CCOc2ccccc2OC)c(C(=O)OCC)c1C	2%	1	66%	5	7%	150%
O=C(OCc1cc(=O)oc2cc(O)ccc12)c1cc(S(=O)(=O)N2CCOCC2)ccc1F	3%	/	28%	/	/	3%
CCOC(=O)c1c(Oc2ccc(C(=O)OC)cc2)nnc(-c2ccccc2)c1-c1ccccc1	3%	/	/	/	/	/
Cc1ccccc1-c1nc2c(c(SCc3cccc(Cl)c3)n1)Cc1c(CO)cnc(C)c1O2	-3%	/	/	/	/	/
O=C(Cc1nnc(NC(=O)c2ccccc2)s1)N/N=C/c1cccc(O)c1	4%	14*	28%	12	10%	?
COc1ccc(C(=O)Nn2c(C)nc3ccccc3c2=O)cc1Br	-9%	-4	/	12	3%	-12%
SMILES	Sm TGR block	CHX counter	Pf growth 48h	Shiga inhibitor	NS1 inh	Pf growth 96h
Cc1ccc(S(=O)(=O)N2CCCCC2)cc1NC(=O)Cc1c[nH]c2ccccc12	-1%	-2	?	-7	10%	5.2µM*
Cc1ccc(N/C=C(\C#N)c2ccc(OCCCF)cc2)cc1	0%	21	-5%	74	15%	/
CCOc1ccc(NC(=O)c2cnsn2)cc1	4%	30*	17%	55*	-1%	/
COC(=O)c1c(NC(=O)c2cccc(N3C(=O)CCC3=O)c2)sc2c1CCN(C(C)=O)C2	5%	-2	-16%	-9	1%	9.3µM*
CC(C)Nc1nc(-c2cccnc2)nc(-c2ccccc2)c1C#N	3%	-4	8.3µM*	-3	3%	?
Cc1ccc(C(C(=O)NC2CCCCC2)N(Cc2ccco2)C(=O)Cc2c[nH]c3ccccc23)o1 (configuration not stated)	1%	-4	13µM*	-2	11%	?
Cc1ccccc1OCCCSc1nc2ccccc2[nH]1	0%	19*	7%	27*	-29%	10µM*
CC(=O)Nc1ccc(/C=C2/Sc3ccccc3C2=O)cc1	-7%[57.1 µM]	10	6%	22	-3%	26%
COc1ccc(-c2nc(CS(=O)CC(=O)NCc3ccco3)c(C)o2)cc1 (configuration not stated)	0%	-2	/	-6	?	?
O=[N+]([O-])c1ccc2c(c1)S(=O)c1ccccc1-2 (configuration not stated)	-25%	-1	8.3µM*	-14	0%	?
CCOC(=O)Cn1c(C)c(C#N)c2ccccc21	9%	-2	-4%	-12	-3%	?
COc1ccc(NC(=O)Nc2cccc(C)n2)c(OC)c1	9%	33*	7%	39*	4%	?
COc1ccc(-n2nc(C(=O)NCC(=O)NC3CCCC(C)C3C)c3ccccc3c2=O)c(OC)c1 (configuration not stated)	1%	-2	?	2	20%	5.9µM*
Cc1ccc(C(=O)CC2(O)C(=O)N(Cc3ccccc3)c3ccc(Br)cc32)cc1 (configuration not stated)	12%	/	/	/	/	/
COc1cn(CC(=O)Nc2cccc(C)c2)c(CN2CCCCC2)cc1=O	7%	/	/	/	/	/
O=C1NS(=O)c2cc([N+](=O)[O-])cc([N+](=O)[O-])c21 (configuration not stated)	/	-1	-12%	-3	1%	0%
Cn1c(C(=O)N2CCC(C(=O)N3CCOCC3)CC2)cc2sccc21	-8%	-4	24%	-5	-6%	12µM*
CC1(NC(=O)C2CCCCC2)CCS(=O)(=O)C1 (configuration not stated)	6%	-3	-1%	-11	/	26%
CC(=O)N1CCc2cc(S(=O)(=O)CCC(=O)Nc3ccc4c(c3)OCCO4)ccc21	4%	12*	10%	27	4%	?
Cc1cc[n+](CC[n+]2ccc(C)cc2)cc1	0%	/	-7%	/	/	13%
CSC1=N/C(=C\c2ccc(C)o2)C(=O)S1	-2%[11.4 µM]	5	/	-12	-53%	11%
CC(C)CC(=O)Nc1c(C(=O)N2CCN(Cc3ccccc3)CC2)oc2ccccc12	0%	8	?	10	-1%	?
CCCc1ncc(CN2CCC(C(=O)Nc3cccc(-c4cscn4)c3)CC2)cn1	-14%	3	-23%	-6	-5%	-19%
CCCCN1CC2([N+](=O)[O-])C=CC(=O)C([N+](=O)[O-])(C1)C2CC(=O)c1ccccc1 (configuration not stated)	22µM*	-4	-11%	-20	1%	64%
COc1ccc(C(=O)Nc2cccc(/C(C)=N\NC(=O)c3ccoc3C)c2)cc1OC	-14%	45*	-16%	60*	-15%	-5%
